From PubChem BioAssay (NCATS)
Records with an inconclusive call do not appear. Activity calls are given as the source filed them. Calls follow the shape of the dose curve; as a rule, active = well fitted inhibition curve with a large enough effect; inconclusive = small, poorly fitted or top-dose-only effect; inactive = flat fitted curve, though single readings scatter.

How the values were obtained:
Assay in all cases: qHTS profiling for inhibitors of Plasmodium falciparum proliferation (AID 504749); also: nearly all actives have a fitted effect of over 60% in size
Details in all cases: P. falciparum in erythrocytes, SYBR Green DNA, 72 h; series mostly up to 28.7 µM
CP250 = system: CP250
Summary of the method: (§1)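 SYBR Green fluorescence (ex 485 nm, em 535 nm) reports parasite DNA after 72 h compound exposure of infected red cells at 0.3% parasitemia, 2.5% hematocrit; signal normalized to 0.29 uM artemisinin and vehicle wells.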

CP252 = system: CP252
Summary of the method: as §1

CP256 = system: CP256
Summary of the method: as §1

CP260 = system: CP260
Summary of the method: as §1

CP262 = system: CP262
Summary of the method: as §1

CP265 = system: CP265
Summary of the method: as §1

CP266 = system: CP266
Summary of the method: as §1

CP268 = system: CP268
Summary of the method: as §1

CP269 = system: CP269
Summary of the method: as §1

CP286 = system: CP286
Summary of the method: as §1

Measured: Potency

NCC[C@H](O)C(=O)N[C@@H]1C[C@H](N)[C@@H](O[C@H]2O[C@H](CN)[C@@H](O)[C@H](O)[C@H]2O)[C@H](O)[C@H]1O[C@H]1O[C@H](CO)[C@@H](O)[C@H](N)[C@H]1O
inactive: CP250 | CP252 | CP256 | CP260 | CP262 | CP265 | CP266 | CP268 | CP269 | CP286

O=C(CCCCCCCCCCCCC1CCCC1)Nc1ccc(S(=O)(=O)c2ccc(NC(=O)CCCCCCCCCCCCC3CCCC3)cc2)cc1
inactive: CP250 | CP252 | CP256 | CP260 | CP262 | CP265 | CP266 | CP268 | CP269 | CP286

CN(C)c1ccc(C(=C2C=CC(=[N+](C)C)C=C2)c2c(O)c(S(=O)(=O)[O-])cc3cc(S(=O)(=O)O)ccc23)cc1
inactive: CP250 | CP252 | CP256 | CP260 | CP262 | CP265 | CP266 | CP268 | CP269 | CP286

O=C(O)CCC/C=C\C[C@@H]1[C@@H](/C=C/[C@@H](O)COc2cccc(C(F)(F)F)c2)[C@H](O)C[C@@H]1O
inactive: CP250 | CP252 | CP256 | CP260 | CP262 | CP265 | CP266 | CP268 | CP269 | CP286

CS(=O)(=O)OCC(O)C(O)COS(C)(=O)=O (stereo not given)
inactive: CP250 | CP252 | CP256 | CP260 | CP262 | CP265 | CP266 | CP268 | CP269 | CP286

O=C(NNCNNC(=O)c1ccncc1)c1ccncc1
inactive: CP250 | CP252 | CP256 | CP260 | CP262 | CP265 | CP266 | CP268 | CP269 | CP286

c1ccc2c(c1)OCC(CN1CCCCC1)O2 (stereo not given)
inactive: CP250 | CP252 | CP256 | CP260 | CP262 | CP265 | CP266 | CP268 | CP269 | CP286

Cc1cc(=O)c(C(=O)N[C@@H](C(=O)N[C@@H]2C(=O)N3C(C(=O)O)=C(CSc4nnnn4C)CS[C@H]23)c2ccc(O)cc2)c[nH]1
inactive: CP250 | CP252 | CP256 | CP260 | CP262 | CP265 | CP266 | CP268 | CP269 | CP286

CC(CNC(=O)c1cccnc1)NC(=O)c1cccnc1 (stereo not given)
inactive: CP250 | CP252 | CP256 | CP260 | CP262 | CP265 | CP266 | CP268 | CP269 | CP286

O=C1c2ccccc2C(=O)C1c1ccc(Cl)cc1
inactive: CP250 | CP252 | CP256 | CP260 | CP262 | CP265 | CP266 | CP268 | CP269 | CP286

FC(F)(F)C(F)(F)C(F)(F)C(F)(F)C(F)(F)F
inactive: CP250 | CP252 | CP256 | CP260 | CP262 | CP265 | CP266 | CP268 | CP269 | CP286

O=C(O)/C=C/c1ccccc1
inactive: CP250 | CP252 | CP256 | CP260 | CP262 | CP265 | CP266 | CP268 | CP269 | CP286

O=C(NNCS(=O)(=O)O)c1ccncc1
inactive: CP250 | CP252 | CP256 | CP260 | CP262 | CP265 | CP266 | CP268 | CP269 | CP286

O=C(O)CCC/C=C\C[C@@H]1[C@@H](/C=C/[C@@H](O)COc2cccc(Cl)c2)[C@H](O)C[C@@H]1O
inactive: CP250 | CP252 | CP256 | CP260 | CP262 | CP265 | CP266 | CP268 | CP269 | CP286

CC1(O)CCC(C(C)(C)O)CC1 (stereo not given)
inactive: CP250 | CP252 | CP256 | CP260 | CP262 | CP265 | CP266 | CP268 | CP269 | CP286

CC(C)[C@@H](N)C(=O)O
inactive: CP250 | CP252 | CP256 | CP260 | CP262 | CP265 | CP266 | CP268 | CP269 | CP286

O=C(/C=C/c1cccc(F)c1)NC1CC1
inactive: CP250 | CP252 | CP256 | CP260 | CP262 | CP265 | CP266 | CP268 | CP269 | CP286

COc1ccc(/C=N/NC(=O)c2ccncc2)c(C(=O)O)c1OC
inactive: CP250 | CP252 | CP256 | CP260 | CP262 | CP265 | CP266 | CP268 | CP269 | CP286

CC(C)CCC[C@@H](C)[C@H]1CC[C@H]2[C@@H]3CC=C4C[C@@H](O)CC[C@]4(C)[C@H]3CC[C@]12C
inactive: CP250 | CP252 | CP256 | CP260 | CP262 | CP265 | CP266 | CP268 | CP269 | CP286

OC1OC[C@@H](O)[C@H](O)[C@@H]1O (stereo not given in full)
inactive: CP250 | CP252 | CP256 | CP260 | CP262 | CP265 | CP266 | CP268 | CP269 | CP286

CCOC(=O)C1=C(COCCN)NC(C)=C(C(=O)OC)C1c1ccccc1Cl (stereo not given)
inactive: CP250 | CP252 | CP256 | CP260 | CP262 | CP265 | CP266 | CP268 | CP269 | CP286

O=C(O)c1ccc(OCCn2ccnc2)cc1
inactive: CP250 | CP252 | CP256 | CP260 | CP262 | CP265 | CP266 | CP268 | CP269 | CP286

CC(=O)Nc1ccc(OC(C)=O)cc1
inactive: CP250 | CP252 | CP256 | CP260 | CP262 | CP265 | CP266 | CP268 | CP269 | CP286
